Screen size: about 5,500 compounds; about 2,000 (36%) were called active. Not shown: some 18% with an inconclusive outcome. Rule as the data show it: active = normalized growth mostly below about 0.91 (no sharp cut-off); inconclusive = no clear call, values can overlap the other calls; inactive = mostly above about 0.92. The list shows a part of the results.
Assay: chemical genetic growth profiling, strain panel (AID 1159580);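 also: tested at 20 µM; growth read once vehicle control cultures reached saturation at 30 °C; 1 = growth at the plate median or of vehicle wells; lower values mean less growth of the strain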
Settings: S. cerevisiae deletion strains, growth OD

Measured: normalized growth

COC(=O)[C@@H](N)CCCN=C(N)N[N+](=O)[O-]
inactive: locus YAL013W, strain DEP1, hits give low values 0.999 | locus YAL040C, strain CLN3, hits give low values 1 | locus YCL061C, strain MRC1 (second series), hits give low values 1 | locus YDR150W, strain NUM1, hits give low values 1.01 | locus YDR363W, strain ESC2, hits give low values 1.01 | locus YER002W, strain NOP16, hits give low values 0.991 | locus YGR078C, strain PAC10, hits give low values 1.01 | locus YMR307W, strain GAS1, hits give low values 0.986 | locus YNL175C, strain NOP13, hits give low values 1 | locus YNL197C, strain WHI3, hits give low values 0.994 | locus YNL224C, strain SQS1, hits give low values 1 | locus YNL322C, strain KRE1, hits give low values 1.02 | locus YOR083W, strain WHI5 (second series), hits give low values 1

From PubChem BioAssay AID1159580 (chemical genetic matrix, 2015)
